From PubChem BioAssay
ELG1 genotoxic = qHTS screen for small molecules that induce genotoxicity in human embryonic kidney (HEK293T) cells expressing luciferase-tagged ELG1; 1.3% of 330,000 active; HEK293T ELG1-luciferase reporter, luminescence, 16 h; Potency, µM (highest dose often 46 µM), most hits filed as activators; also: nearly all actives have a fitted effect of over 60% in size
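Genotoxic stress is detected as increased luminescence from luciferase-tagged ELG1 in HEK293T cells, measured with ONE-Glo after a 16 hr treatment at 37 °C.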
Rab9 prom act = qHTS Assay for Rab9 Promoter Activators; Potency, µM (doses to about 9.22 µM), actives largely listed as activators; Huh7 Rab9 promoter-luciferase reporter, luminescence, 24 h; 2.8% of 320,000 active; also: nearly all actives have a fitted effect of over 60% in size
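Measured in stably transfected Huh7 cells bearing a Rab9 promoter–luciferase construct: 24 h compound treatment at 37 °C, followed by luminescence detection.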
SMN2 splice up = qHTS Assay for Enhancers of SMN2 Splice Variant Expression. HEK293 SMN2-luciferase splicing reporter, luminescence, 30-36 h. AID 1458, 2008. Potency, µM (highest dose often 46.1 µM), usual class: activators. 2.8% of 210,000 active; also: nearly all actives have a fitted effect of over 55% in size
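HEK293 cells carry an SMN2 minigene-luciferase reporter in which exon 7 inclusion puts luciferase in frame. Cells were seeded at 2000 cells/well, attached for 10-12 hours, then exposed to compounds for 30-36 hours at 37C before ONE-Glo luminescence.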
NPC1 promoter act = qHTS Assay for NPC1 Promoter Activators | 2.4% of 320,000 active | AID 485313, 2010 | Huh7 NPC1 promoter luciferase reporter, 24 h | Potency, µM (top dose mostly 9.22 µM), hits mostly activators; also: nearly all actives have a fitted effect of over 60% in size
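Cells: Huh7 expressing luciferase under the NPC1 promoter, 1500/well. Seeded 2 h, compound added, incubated 24 h at 37 °C. Luciferase reagent, 10 min ambient, then luminescence.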
FLuc modulator = qHTS profiling assay for firefly luciferase inhibitor/activator using purifed enzyme and Km concentrations of substrates (counterscreen for miR-21 project); 6.9% of 360,000 active; purified FLuc, Km substrates, luminescence inhibition; Potency, µM (series often up to 57.5 µM), most hits filed as inhibitors; AID 588342, 2011; also: nearly all actives have a fitted effect of over 55% in size
Target sequence (P08659 whole entry, looked up): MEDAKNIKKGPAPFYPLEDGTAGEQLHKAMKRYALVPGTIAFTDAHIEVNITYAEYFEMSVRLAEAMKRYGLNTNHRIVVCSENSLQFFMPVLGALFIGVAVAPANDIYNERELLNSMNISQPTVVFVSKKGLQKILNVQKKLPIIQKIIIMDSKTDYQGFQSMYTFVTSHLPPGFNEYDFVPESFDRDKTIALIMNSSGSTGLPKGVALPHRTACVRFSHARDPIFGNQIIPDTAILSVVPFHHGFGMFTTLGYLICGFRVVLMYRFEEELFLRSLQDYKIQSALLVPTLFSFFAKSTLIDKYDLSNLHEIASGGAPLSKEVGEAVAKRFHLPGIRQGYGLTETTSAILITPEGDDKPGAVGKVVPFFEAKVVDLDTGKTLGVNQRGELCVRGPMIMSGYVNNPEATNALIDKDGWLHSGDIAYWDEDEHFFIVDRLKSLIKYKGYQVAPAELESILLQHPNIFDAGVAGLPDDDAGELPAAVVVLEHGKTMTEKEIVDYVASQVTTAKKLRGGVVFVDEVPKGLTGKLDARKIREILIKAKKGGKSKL
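Purified P. pyralis luciferase (10nM final) with 10uM D-luciferin and 10uM ATP (Km levels) in 50mM Tris acetate pH 7.5, 10mM Mg acetate, 0.01% Tween-20, 0.05% BSA; qHTS 6-point titration, ~60 µM downward; luminescence read.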
Luc counter = Counterscreen for Luciferase (Kinase-Glo TM) Inhibition. Luciferin 4-monooxygenase (Photuris pensylvanica), Q27757. Kinase-Glo luciferase, ATP luminescence, 8 min. Potency, µM (titrated, usually from 38.3 µM), hits mostly inhibitors. 0.28% of 200,000 active. AID 1379, 2008; also: nearly all actives have a fitted effect of over 60% in size
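Light output from Kinase-Glo luciferase with luciferin and 10 uM ATP in 50 mM imidazole pH 7.2, KCl, MgCl2, Tween 20, BSA; compound pin-delivered, 8-min ambient incubation, then luminescence read.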
A number is an active result; . = inactive; ? = inconclusive; / = not tested or not shown; [ ] = another dose, or the depositor's remark. Rows were chosen to be rich in hits. Some 7.5% of all compounds tested hit in one or more screens of this group. Calls follow the shape of the dose curve; as a rule, active = well fitted curve in the direction sought with a large enough effect; inconclusive = small, poorly fitted or top-dose-only effect, or another doubt; inactive = no such curve, though single readings can be large; an effect the other way counts as inactive or inconclusive.

SMILES | ELG1 genotoxic | Rab9 prom act | SMN2 splice up | NPC1 promoter act | FLuc modulator | Luc counter
CC(=O)c1sc(NCc2ccccc2)nc1C | . | . | / | . | . | /
O=C(Cn1c(=O)n(Cc2ccco2)c(=O)c2sc3ccccc3c21)Nc1ccccc1C(F)(F)F | / | / | . | / | . | /
O=C(Nc1ccccc1C(=O)N/N=C/c1ccco1)c1ccc(F)cc1 | . | . | . | . | 8.5µM | 7.1µM
CC1=NN(c2ccc(C)cc2)C(=O)/C1=C/c1ccc(-c2cc([N+](=O)[O-])ccc2O)o1 | . | . | / | . | 12µM | /
COc1ccc(C)cc1NC(=O)CCNC(=O)Cn1ccc2ccccc2c1=O | . | . | . | . | . | /
Cc1cc(=O)oc2cc(NC(=O)c3c(Cl)cnn3C)ccc12 | ? | . | / | . | . | /
Cc1ccccc1CNC(=O)c1ccc(CSc2nc3cccnc3n2Cc2ccccc2)cc1 | / | / | / | / | . | /
O=C(COC(=O)/C=C/c1ccccc1[N+](=O)[O-])Nc1ccc2[nH]c(=O)[nH]c2c1 | . | / | / | / | / | /
Cc1ccc(-c2cc(C(=O)Nc3ccc(SC(F)F)cc3)no2)cc1F | / | / | / | / | . | /
Cc1cc(=O)[nH]c2cc3oc4ccccc4c3cc12 | / | / | .[9.22 µM] | / | / | .[7.66 µM]
C/C(N)=C(/C#N)C(=O)CSc1nnc(Nc2ccccc2)s1 | ? | 2µM | 11.2µM | ? | 21.3µM | .
COc1ccccc1NS(=O)(=O)c1cccc(C(=O)N/N=C(\C)c2ccc3c(c2)OCCO3)c1 | . | . | . | . | 15.1µM | .
COc1ccc(N2C(=S)NC3N2C(=S)NC3(C)c2ccccc2)cc1 (stereo not given) | ? | 4µM | ? | . | ? | .
Cc1cccc(-n2ncc3c(N4CCC5(CC4)OCCO5)ncnc32)c1 | ? | 2.51µM | / | 2.82µM | 6.75µM | /
CC(C)Cc1nnc(NC(=O)c2ccc(N3CCCC3=O)cc2)s1 | . | . | / | . | . | /
CCC1=C(c2ccc(C)cc2)S(=O)(=O)N=C1N1CCC(C(=O)N2CCCCC2)CC1 | / | / | / | / | . | /
CCOc1ccc(/C=C/C(=O)OCC(=O)Nc2cccc(S(=O)(=O)N3CCCC3)c2)cc1 | . | . | / | . | 2.1µM | /
Cc1ccc(C)c(NS(=O)(=O)c2cc3c(cc2Cl)NC(=O)CO3)c1 | / | / | / | / | . | /
Cc1cc(-c2nnc3n2N=C(c2ccc(-c4ccccc4)cc2)CS3)n[nH]1 | . | . | / | . | 17µM | /
Cc1c([N+](=O)[O-])c(C(=O)Sc2ccc(Br)cc2)nn1C | . | . | / | . | 17µM | /
COCCCNC(=O)c1sc2ncnc(N3CCc4ccccc4C3)c2c1C | . | . | / | . | . | .
CCCCCc1nnc(NC(=O)C2COc3ccccc3O2)s1 (stereo not given) | ? | . | . | . | ? | .
c1ccc2c(c1)-c1nc3ccccc3cc1[C@H]2N1CCOCC1 | / | / | .[9.22 µM] | / | / | .[7.66 µM]
CC(NC(=O)c1ccc(S(=O)(=O)N(C)C)cc1)c1ccc(-n2ccnc2)cc1 (stereo not given) | . | . | / | . | . | /
CC(C)(C)C(=O)Nc1nc2c(s1)CN(Cc1ccccc1)CC2 | ? | 3.2µM | ? | ? | ? | .
SMILES | ELG1 genotoxic | Rab9 prom act | SMN2 splice up | NPC1 promoter act | FLuc modulator | Luc counter
O=C(Cn1c(CO)nc2ccccc21)Nc1ccc2c(c1)OCCCO2 | . | . | / | . | . | /
O=C(c1cc2cc(F)ccc2[nH]1)N1CCc2ccccc21 | ? | 3.5µM | / | 4µM | ? | /
COCCn1nnnc1SCC(=O)Nc1ccc2c(c1)OCO2 | . | . | . | . | . | .
COc1ccc(-c2nc3ccc(Cl)cn3c2Nc2ccc(C)cc2)cc1 | / | / | . | / | . | /
COc1ccc(/C=N/N=C/c2ccc(OC)c(OC)c2)cc1OC | . | . | . | . | . | .
O=C(CSc1nc2[nH]ncc2c(=O)n1-c1ccccc1Br)NCc1ccccc1Cl | . | . | . | . | . | .
CCOC(=O)c1cc(NC(=O)COC)ccc1O | . | . | / | . | . | .
CSc1nc(O)c(/C=C2\C=Nc3ccccc32)[nH]1 | ? | ? | ? | . | 11µM | 6.3µM
CN(C)S(=O)(=O)c1ccc(-c2csc(N/N=C/c3ccc(O)cc3)n2)cc1 | ? | . | / | . | 11µM | /
c1ccc(-c2ccc(CNC3CC3)cc2)cc1 | . | ? | / | . | ? | /
Cc1cc(NC(=S)NC(=O)C2CC2)ccc1Br | . | . | / | . | 23.9µM | /
O=C(Nc1ccccc1)c1cccc(-c2nnc(-c3ccccc3)o2)c1 | ? | 3.98µM | 1µM | 2µM | . | .
